The nature of the experiment: qHTS drug screen for cell cycle checkpoint inhibitors in PARPi-resistant BRCA-mutant ovarian cancer cell lines. (AID 1963452). Particulars: PEO1/OlaR viability, CellTiter-Glo luminescence, 96 h; for Z-AUC: stronger effect = lower value. Put shortly:
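PEO1, PEO4 and PEO1/OlaR ovarian cancer cells, 600 per well, exposed 96 h at 37C to a dilution series. Viability read by CellTiter-Glo luminescence, normalized to DMSO and empty wells; activity summarized as Z-AUC.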

Where [1] appears, read: measured here: PEO1 parental Z-AUC.

Structures are written as SMILES. Activity calls are given as the source filed them. The call rests on the fitted dose curve.
Potency means the concentration at half of the fitted maximal effect.

On to `CN(Cc1ccc(/C=C/C(=O)NO)cc1)CC12CC3CC(CC(C3)C1)C2`, for which the Z-AUC is -0.476 (inactive). The Z-AUC under setting [1] is -0.953. For the setting “measured here: PEO4 Z-AUC”, the Z-AUC is -1.12.
For `CC(=O)c1ccc2c(c1)c1cc(C(C)=O)ccc1n2CCNC(C)C`, the Potency is 1550 nM (active). Besides, the Z-AUC under setting [1] was -1.63. The Z-AUC (measured here: PEO4 Z-AUC) was -1.42.
Take `C=CC(=O)N1CC/C(=C\c2ccc(F)c([N+](=O)[O-])c2)C(=O)/C(=C/c2ccc(F)c([N+](=O)[O-])c2)C1`: the Potency was 219 nM (active). The Z-AUC under setting [1] was -2.29. For the setting “measured here: PEO4 Z-AUC”, the Z-AUC was -2.19.
As for `COc1nc(OCc2cccc(-c3ccccc3)c2C)ccc1CNCCNC(C)=O`, the Z-AUC is -0.638 (inactive). Also, under setting [1], the Z-AUC was -0.646. In addition, for the setting “measured here: PEO4 Z-AUC”, the Z-AUC was -0.574.
With `O=C(/C=C/c1ccc2ccc(C(F)(F)F)cc2n1)c1ccncc1`, the Z-AUC is -0.632 (inactive). Under setting [1], the Z-AUC is -0.753. For the same molecule, the Z-AUC (measured here: PEO4 Z-AUC) is -0.961.
In the case of `O=C(/C=C/c1ccc(CN(CCO)CCc2c[nH]c3ccccc23)cc1)NO`, the Potency is 174 nM (active). In addition, under setting [1], the Z-AUC is -1.35. Under “measured here: PEO4 Z-AUC”, the Z-AUC was -1.27.
As to `CC(=O)NCC(=O)N1[C@@H]2CC[C@H]1c1ccc(Nc3ncc(C(F)(F)F)c(NC4CCC4)n3)cc12`, the Z-AUC was -0.104 (inactive). Under setting [1], the Z-AUC was -0.113. Further, for the setting “measured here: PEO4 Z-AUC”, the Z-AUC is -0.17.
On the same counts, the results for `C=CCNc1c(O)cc2c(O)c1C[C@@H](C)C[C@H](OC)[C@H](O)[C@@H](C)/C=C(/C)[C@H](OC(N)=O)[C@@H](OC)/C=C\C=C(\C)C(=O)N2` are 0.465 (inactive), 0.348 and 0.268.
On the same counts, the results for `O=C(O)c1ccc(O)c2ncccc12` are 1.08 (inactive), 0.983 and 1.08.
Taken in the same sequence, the figures for `COc1ccc(N2C(=O)N(c3c(C)cccc3Cl)Cc3cnc(Nc4ccc(C5CCN(C)CC5)cc4OC)nc32)nc1` were -1.61 (inactive), -1.1 and -0.332.

The values above are taken from PubChem BioAssay (NCATS).
